Screening data as filed in PubChem BioAssay.
Rows were chosen to be rich in hits. Some 4.8% of all compounds tested hit in one or more screens of this group.
HIF act – HIF pathway transcriptional activators, primary screen, cell-based, U2OS HRE-luciferase, luminescence | U2OS HRE-luciferase reporter; normalized: DMSO 0%, desferrioxamine 100% | activation, % at 7.5 µM (by protocol) | 0.32% of 300,000 active | AID 1910, 2009;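 active = mean activation of at least 10% of the iron chelator positive control signal, with at least half of replicates also reaching 10%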
AI-2 QS mod – Vibrio harveyi AI-2 quorum sensing modulators, primary screen, JMH597 strain, luminescence/OD600 ratio. 0.4% of 300,000 active. activity change, % at 7.5 µM. Vibrio harveyi JMH597 AI-2 luminescence/OD600 ratio, 9 h; hits give low values; strain lacks LuxN and CqsS sensors; 0 = neutral-control median; in the data active = activity change below about -75%, passing the limit was not always enough;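 also: luminescence divided by OD600 gain over 9 h not by final OD600 alone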
ALR H2O2 inh – inhibitors of human ALR sulfhydryl oxidase, primary screen, biochemical, H2O2 detection, HRP-luminol luminescence, single point | inhibition, % (test concentration not listed) | purified ALR, DTT oxidation | 3.8% of 290,000 active | AID 485317, 2010 | FAD-linked sulfhydryl oxidase ALR (Homo sapiens), P55789;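 active = mean replicate inhibition above about 79%, with every replicate also reaching it, limit read from the data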
Target sequence (P55789 whole entry, looked up): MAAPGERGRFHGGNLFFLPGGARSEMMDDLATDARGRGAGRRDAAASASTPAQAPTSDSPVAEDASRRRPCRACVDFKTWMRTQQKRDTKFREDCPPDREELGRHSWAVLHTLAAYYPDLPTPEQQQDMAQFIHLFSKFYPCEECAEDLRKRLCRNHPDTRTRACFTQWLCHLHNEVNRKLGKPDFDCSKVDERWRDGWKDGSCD
Mot1-301 SUMO – yeast Mot1-301 growth rescue at high temperature, primary screen, SUMOylation pathway inhibitor project, S. cerevisiae, ATP luminescence, 38.5C; AID 2716, 2010; growth rescue, % at 18.8 µM; 1% of 320,000 active; S. cerevisiae Mot1-301 growth rescue; percent above DMSO median, 100 means doubled;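 active = every valid replicate shows activation above 250% relative to neutral control wells; inactive = the rest, any valid replicate at or below 250%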
Hits are given with their value.

How did COC(=O)CN1C(=O)C(O)(CC(=O)c2ccc(Br)cc2)c2ccccc21 (stereo unspecified) do in these assays?
AI-2 QS mod: inactive; ALR H2O2 inh: 96; Mot1-301 SUMO: inactive

How did Cc1ccc(NC(=O)COc2ncnc3sccc23)cc1S(=O)(=O)N(C)C do in these assays?
HIF act: inactive; AI-2 QS mod: -78.4; ALR H2O2 inh: inactive; Mot1-301 SUMO: inactive

Results for CCSc1nc2c(c(-c3ccc(C)o3)c1C#N)CCCC2 ?
HIF act: inactive; AI-2 QS mod: inactive; ALR H2O2 inh: 82.7; Mot1-301 SUMO: inactive

What do the screens show for `CC(C)n1c(NCc2nc3ccccc3n2C)nc2ccccc21`?
HIF act: inactive; AI-2 QS mod: inactive; ALR H2O2 inh: inactive; Mot1-301 SUMO: inactive

Results for CC(C)(C)C1CCc2c(sc(NC(=O)C3CC=CCC3C(=O)O)c2C#N)C1 (stereo unspecified) ?
HIF act: inactive; AI-2 QS mod: inactive; ALR H2O2 inh: 97; Mot1-301 SUMO: inactive

Results for COc1ccc(C(=O)NCCc2c[nH]c3ccccc23)cc1OC ?
HIF act: inactive; ALR H2O2 inh: inactive; Mot1-301 SUMO: inactive

How did O=C(COC(=O)c1ccc(O)cc1)NCc1ccc2c(c1)OCO2 do in these assays?
HIF act: inactive; AI-2 QS mod: inactive; ALR H2O2 inh: inactive; Mot1-301 SUMO: inactive

How did CCNC(=O)N(C)C[C@H]1N[C@@](CC)(C(=O)OC)[C@H]2C(=O)N(Cc3ccccc3)C(=O)[C@@H]12 do in these assays?
Mot1-301 SUMO: inactive

What do the screens show for `Cn1c(SCc2ccccc2C#N)nc2ccccc2c1=O`?
HIF act: inactive; AI-2 QS mod: inactive; ALR H2O2 inh: inactive; Mot1-301 SUMO: inactive

How did COC(=O)c1ccc2nc(-c3ccc(S(C)(=O)=O)cc3)cn2c1 do in these assays?
HIF act: inactive; AI-2 QS mod: inactive; ALR H2O2 inh: inactive; Mot1-301 SUMO: inactive

Results for Cc1c(C(=O)N2CCCCC2)c(S(=O)(=O)NCCc2ccc(Cl)cc2)c(C)n1C ?
HIF act: 13.9; AI-2 QS mod: inactive; ALR H2O2 inh: inactive; Mot1-301 SUMO: inactive

What do the screens show for `CN1C=CC=C/C1=C1\SC(=S)N(C2CCCCC2)C1=O`?
HIF act: inactive; AI-2 QS mod: inactive; ALR H2O2 inh: 99; Mot1-301 SUMO: inactive

How did COC(=O)c1c(C)[nH]c(C(=O)COC(=O)CCNS(=O)(=O)c2cccc(C(F)(F)F)c2)c1C do in these assays?
Mot1-301 SUMO: inactive

What do the screens show for `COc1cccc(/C=N/NC(=O)CC2C(=O)NN=C2C)c1OC` (stereo unspecified)?
HIF act: inactive; AI-2 QS mod: inactive; ALR H2O2 inh: inactive; Mot1-301 SUMO: inactive

Results for COc1ccc(Nc2nc(N)c3ccccc3n2)c(OC)c1 ?
HIF act: inactive; AI-2 QS mod: inactive; ALR H2O2 inh: 84; Mot1-301 SUMO: inactive

How did O=C(Cc1ccc(Cl)cc1)N1CCN(c2ccccc2)CC1 do in these assays?
HIF act: inactive; AI-2 QS mod: inactive; ALR H2O2 inh: 87.8; Mot1-301 SUMO: inactive

What do the screens show for `CCN(CC)c1ccc(/C=N/NC(=O)c2nnn(-c3nonc3N)c2-c2ccc(C)cc2)cc1`?
HIF act: inactive; AI-2 QS mod: inactive; ALR H2O2 inh: inactive; Mot1-301 SUMO: inactive

What do the screens show for `Nc1nn(-c2ccccc2)c(N)c1N=Nc1cccc(F)c1`?
HIF act: inactive; AI-2 QS mod: inactive; ALR H2O2 inh: inactive; Mot1-301 SUMO: inactive

Results for O=C(O)c1ccccc1NC(=S)NC(=O)c1cccc2ccccc12 ?
HIF act: inactive; AI-2 QS mod: inactive; ALR H2O2 inh: 98; Mot1-301 SUMO: inactive

How did O=C(CCN1C(=O)S/C(=C\c2ccccc2)C1=O)Nc1ccc(O)cc1C(=O)O do in these assays?
HIF act: inactive; AI-2 QS mod: inactive; ALR H2O2 inh: inactive; Mot1-301 SUMO: inactive

How did Cc1ccn(-c2ccc(NC(=O)c3cccs3)cc2)n1 do in these assays?
HIF act: inactive; AI-2 QS mod: inactive; ALR H2O2 inh: inactive; Mot1-301 SUMO: inactive

Results for CC(C)(C)OC(=O)C[C@@H]1C/C=C\C[C@H](CC(=O)N[C@@H](CO)Cc2ccccc2)C(=O)N[C@H](C(C)(C)C)COC1=O ?
ALR H2O2 inh: inactive; Mot1-301 SUMO: inactive

What do the screens show for `CC(NC(=O)c1ccc2c(c1)C(=O)N(Cc1cccnc1)C2=O)c1ccccc1` (stereo unspecified)?
HIF act: inactive; AI-2 QS mod: inactive; ALR H2O2 inh: inactive; Mot1-301 SUMO: inactive

How did COC(=O)C1=C(NC(=O)c2cccc(OC)c2)CCS1 do in these assays?
HIF act: inactive; AI-2 QS mod: inactive; ALR H2O2 inh: 97; Mot1-301 SUMO: inactive

How did C[C@H](CO)N1C[C@H](C)[C@@H](CN(C)S(=O)(=O)c2cccs2)Oc2ccc(NS(=O)(=O)c3ccccc3)cc2C1=O do in these assays?
ALR H2O2 inh: inactive; Mot1-301 SUMO: inactive

What do the screens show for `COc1ccc(NC(=O)C2CCCN2c2ccc(OC)c(OC)c2)cc1OC` (stereo unspecified)?
HIF act: inactive; AI-2 QS mod: inactive; ALR H2O2 inh: 99; Mot1-301 SUMO: inactive

How did COc1ccc(NC(=O)c2ccccc2-c2ccccc2)cc1 do in these assays?
HIF act: inactive; AI-2 QS mod: inactive; ALR H2O2 inh: inactive; Mot1-301 SUMO: inactive

Results for c1ccc(CSc2ccc(-c3ccco3)nn2)cc1 ?
HIF act: inactive; AI-2 QS mod: -77.2

What do the screens show for `Cc1ccc(CNC(=O)CSc2nccn(-c3ccc(C)c(F)c3)c2=O)cc1`?
HIF act: inactive; AI-2 QS mod: inactive; ALR H2O2 inh: 98; Mot1-301 SUMO: inactive

Results for O=C(O)c1cccc(N/N=C(\N=Nc2ccccc2)c2ccccc2)c1 ?
HIF act: inactive; AI-2 QS mod: inactive; ALR H2O2 inh: 98; Mot1-301 SUMO: inactive

How did Cc1ccn2cc(-c3cccc(S(=O)(=O)N4CCCC4)c3)nc2c1 do in these assays?
HIF act: inactive; AI-2 QS mod: inactive; ALR H2O2 inh: 97; Mot1-301 SUMO: inactive

What do the screens show for `O=C(CCC(=O)OCC(=O)c1ccc([N+](=O)[O-])cc1)NC1CCCCC1`?
HIF act: inactive; AI-2 QS mod: inactive; ALR H2O2 inh: 80; Mot1-301 SUMO: inactive

What do the screens show for `O=C(CSC1=NS(=O)(=O)c2cc(Cl)ccc2N1)Nc1cccc(F)c1`?
HIF act: inactive; AI-2 QS mod: inactive; ALR H2O2 inh: 98; Mot1-301 SUMO: inactive

Results for N#C/C(=C\c1ccc(O)c(O)c1)C(=O)Nc1cccc2ncccc12 ?
HIF act: inactive; AI-2 QS mod: inactive; ALR H2O2 inh: 99; Mot1-301 SUMO: inactive

How did O=C(N/N=C/c1cccnc1)c1ccc2ccccc2c1O do in these assays?
AI-2 QS mod: inactive; ALR H2O2 inh: inactive; Mot1-301 SUMO: inactive

How did O=C(c1ccc(O)cc1)c1ccc(Cl)cc1 do in these assays?
HIF act: inactive; AI-2 QS mod: inactive; ALR H2O2 inh: inactive; Mot1-301 SUMO: inactive

What do the screens show for `CCOc1ccc(S(=O)(=O)NC2CC2)cc1`?
HIF act: inactive; AI-2 QS mod: inactive; ALR H2O2 inh: inactive; Mot1-301 SUMO: inactive
